# Test results from PubChem BioAssay (NCATS).
# Values without a mark were called inactive. Records with an inconclusive call do not appear. Where a call stands in place of a potency, no number is given. Calls of active or inactive are those of the source. Unless noted, the call rests on the fitted dose curve; in most records, active means well fitted curve in the direction sought with a large enough effect; inconclusive means small, poorly fitted or top-dose-only effect, or another doubt; inactive means no such curve, though single readings can be large; an effect the other way counts as inactive or inconclusive.
# Experiments:
# [1] = AP1 Signaling Pathway (AID 357; active means well fitted curve in either direction with a large enough effect, not every such curve was filed as active;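 further: ME-180 reporter cells stimulated with EGF at its EC50 level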)
# How it was run: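 AP-1-bla ME-180 cells, Opti-MEM + 0.5% dialyzed FBS, plated overnight 37 °C. Cpd titration + EC50 EGF, 5 h 37 °C. CCF4 2.5 h RT; ex 405, em 460/530 ratio → %activity, AC50.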
# [2] = target: Glucocorticoid receptor (Homo sapiens) (UniProt P04150); assay: GR-GFP Redistribution (AID 450;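 active means compounds whose dose series gives a full or clear partial fitted curve of increased nuclear translocation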; further: potency means the concentration at half of the fitted maximal effect); conditions: U2OS GR-GFP nuclear translocation, laser cytometry, 2 h
# Sequence of Glucocorticoid receptor (Homo sapiens) (P04150 whole entry, looked up): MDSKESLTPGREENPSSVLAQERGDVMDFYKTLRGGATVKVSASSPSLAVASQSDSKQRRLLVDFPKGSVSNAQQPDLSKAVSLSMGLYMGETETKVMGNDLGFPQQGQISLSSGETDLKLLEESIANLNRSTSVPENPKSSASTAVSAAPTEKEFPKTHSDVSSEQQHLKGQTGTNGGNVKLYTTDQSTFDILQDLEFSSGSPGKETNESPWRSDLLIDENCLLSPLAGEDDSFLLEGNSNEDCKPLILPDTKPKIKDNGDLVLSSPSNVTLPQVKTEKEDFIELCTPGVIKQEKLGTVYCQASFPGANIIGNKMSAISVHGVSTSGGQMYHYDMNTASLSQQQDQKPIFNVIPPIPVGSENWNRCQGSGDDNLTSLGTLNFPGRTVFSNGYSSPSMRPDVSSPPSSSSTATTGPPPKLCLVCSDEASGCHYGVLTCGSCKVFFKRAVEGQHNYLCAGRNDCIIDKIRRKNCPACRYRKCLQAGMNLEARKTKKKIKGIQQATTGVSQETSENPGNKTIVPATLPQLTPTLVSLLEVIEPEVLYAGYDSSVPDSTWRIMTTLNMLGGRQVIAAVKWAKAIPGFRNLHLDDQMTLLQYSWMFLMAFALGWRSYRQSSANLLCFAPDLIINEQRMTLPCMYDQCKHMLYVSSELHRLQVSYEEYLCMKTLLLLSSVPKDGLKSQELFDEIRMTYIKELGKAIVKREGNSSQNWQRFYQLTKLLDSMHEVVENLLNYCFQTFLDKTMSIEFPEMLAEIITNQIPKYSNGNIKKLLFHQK
# [3] = target: Cytochrome P450 3A4 (Homo sapiens) (UniProt P08684); assay: qHTS Assay for Activators of Cytochrome P450 3A4 (AID 885); further: nearly all actives have a fitted effect of over 65% in size
# Sequence of Cytochrome P450 3A4 (Homo sapiens) (P08684 whole entry, looked up): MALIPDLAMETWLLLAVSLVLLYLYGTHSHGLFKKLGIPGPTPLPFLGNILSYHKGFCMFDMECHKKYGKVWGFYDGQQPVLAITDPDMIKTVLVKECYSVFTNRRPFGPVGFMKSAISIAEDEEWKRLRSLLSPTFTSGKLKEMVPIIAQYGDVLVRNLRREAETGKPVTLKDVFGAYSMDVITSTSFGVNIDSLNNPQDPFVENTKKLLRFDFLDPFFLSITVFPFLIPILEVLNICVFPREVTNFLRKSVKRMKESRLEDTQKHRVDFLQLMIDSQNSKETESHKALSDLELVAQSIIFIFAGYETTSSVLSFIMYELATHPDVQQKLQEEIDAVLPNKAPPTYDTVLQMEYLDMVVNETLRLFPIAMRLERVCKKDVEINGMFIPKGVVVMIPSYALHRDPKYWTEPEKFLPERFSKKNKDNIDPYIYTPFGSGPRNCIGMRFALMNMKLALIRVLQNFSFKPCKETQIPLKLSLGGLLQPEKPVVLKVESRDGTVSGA
# How it was run: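 Using 20nM recombinant human CYP3A4 in potassium phosphate (200mM), substrate Luciferin-PPXE at 25uM, luminescent luciferin detection followed a 60-min RT NADPH reaction; data scaled to 57 uM ketoconazole.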
# [4] = target: ATP-dependent 6-phosphofructokinase (Trypanosoma brucei brucei) (UniProt O15648); assay: qHTS Assay to Find Inhibitors of T. brucei phosphofructokinase: hit validation (AID 492961);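 further: luminescence reports ADP formed as PFK phosphorylates fructose-6-phosphate with ATP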
# Sequence of ATP-dependent 6-phosphofructokinase (Trypanosoma brucei brucei) (O15648 whole entry, looked up): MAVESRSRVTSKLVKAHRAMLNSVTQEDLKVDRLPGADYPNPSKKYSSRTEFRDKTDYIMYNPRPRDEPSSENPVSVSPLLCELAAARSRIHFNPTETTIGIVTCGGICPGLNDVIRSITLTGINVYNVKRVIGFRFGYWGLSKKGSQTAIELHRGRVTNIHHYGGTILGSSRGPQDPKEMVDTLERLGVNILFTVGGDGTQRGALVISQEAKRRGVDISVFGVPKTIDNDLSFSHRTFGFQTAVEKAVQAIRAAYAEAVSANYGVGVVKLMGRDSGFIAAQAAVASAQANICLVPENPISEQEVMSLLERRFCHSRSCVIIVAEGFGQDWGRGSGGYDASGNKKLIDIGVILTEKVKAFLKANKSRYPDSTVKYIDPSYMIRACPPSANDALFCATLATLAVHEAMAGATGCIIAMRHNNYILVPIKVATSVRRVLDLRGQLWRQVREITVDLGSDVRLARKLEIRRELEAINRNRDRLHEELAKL
# How it was run: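 Percent activity derived from corrected luminescence, normalized between 0x and 1x enzyme controls, then fitted to concentration-response curves. Conditions: 1.25 nM PFK, 0.1 mM ATP, 0.5 mM F6P, 45 min RT.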
# [5] = test system: 7G8; assay: qHTS profiling for inhibitors of Plasmodium falciparum proliferation (AID 504749); further: nearly all actives have a fitted effect of over 60% in size; further: potency means the concentration at half of the fitted maximal effect; conditions: P. falciparum in erythrocytes, SYBR Green DNA, 72 h; series mostly up to 12.8 µM
# How it was run: (§1)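 Fluorescence of SYBR Green-bound parasite DNA, read at 485/535 nm, served as the growth measure. Infected erythrocytes were cultured with compound 72 h; artemisinin (0.29 uM) and DMSO wells defined the normalization range.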
# [6] = test system: ATS95; assay: as above; conditions: P. falciparum in erythrocytes, SYBR Green DNA, 72 h; series mostly up to 12.8 µM
# How it was run: as §1
# [7] = test system: CP203; assay: as above; conditions: P. falciparum in erythrocytes, SYBR Green DNA, 72 h; series mostly up to 12.8 µM
# How it was run: as §1
# [8] = test system: CP215; assay: as above; conditions: P. falciparum in erythrocytes, SYBR Green DNA, 72 h; series mostly up to 12.8 µM
# How it was run: as §1
# [9] = test system: CP260; assay: as above; conditions: P. falciparum in erythrocytes, SYBR Green DNA, 72 h; series mostly up to 12.8 µM
# How it was run: as §1
# [10] = test system: CP266; assay: as above; conditions: P. falciparum in erythrocytes, SYBR Green DNA, 72 h; series mostly up to 12.8 µM
# How it was run: as §1
# [11] = test system: ICS; assay: as above; conditions: P. falciparum in erythrocytes, SYBR Green DNA, 72 h; series mostly up to 12.8 µM
# How it was run: as §1
# [12] = test system: P94_40; assay: as above; conditions: P. falciparum in erythrocytes, SYBR Green DNA, 72 h; series mostly up to 12.8 µM
# How it was run: as §1
# [13] = test system: W2; assay: as above; conditions: P. falciparum in erythrocytes, SYBR Green DNA, 72 h; series mostly up to 12.8 µM
# How it was run: as §1
# [14] = S16 Schwann cell PMP22 intronic element firefly luciferase assay (AID 624032); further: nearly all actives have a fitted effect of over 30% in size
# How it was run: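 Rat S16 Schwann cells stably carrying a PMP22 intronic element-driven Fluc reporter were seeded overnight, then exposed to compounds for 24 h at 37 °C. Luminescence was normalized to PTC124 (positive control) and DMSO (0% activity).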
# [15] = target: Cytochrome P450 2C9 (Homo sapiens) (UniProt P11712); assay: qHTS Assay for Inhibitors and Substrates of Cytochrome P450 2C9 (AID 883); further: nearly all actives have a fitted effect of over 60% in size; further: potency means the concentration at half of the fitted maximal effect
# Sequence of Cytochrome P450 2C9 (Homo sapiens) (P11712 whole entry, looked up): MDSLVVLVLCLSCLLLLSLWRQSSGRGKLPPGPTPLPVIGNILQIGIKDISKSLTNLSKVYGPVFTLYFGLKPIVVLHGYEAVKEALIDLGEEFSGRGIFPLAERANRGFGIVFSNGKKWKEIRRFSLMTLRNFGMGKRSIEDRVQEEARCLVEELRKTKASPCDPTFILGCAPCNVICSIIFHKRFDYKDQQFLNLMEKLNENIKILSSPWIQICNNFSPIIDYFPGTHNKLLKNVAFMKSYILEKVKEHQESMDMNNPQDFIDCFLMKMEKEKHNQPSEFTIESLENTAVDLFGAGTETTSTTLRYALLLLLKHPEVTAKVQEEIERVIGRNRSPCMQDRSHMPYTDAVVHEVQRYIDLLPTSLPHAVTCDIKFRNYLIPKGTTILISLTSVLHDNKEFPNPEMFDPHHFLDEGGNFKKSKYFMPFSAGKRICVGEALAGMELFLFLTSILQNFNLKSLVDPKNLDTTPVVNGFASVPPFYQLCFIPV
# How it was run: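 A luminogenic readout tracked human CYP2C9 (10nM) converting deoxyluciferin (100uM, at KM) in 25mM KPO4 during 60 min at 37C with regenerated NADPH. Values normalized to 57uM sulphaphenazole as complete inhibition.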
# [16] = target: Cytochrome P450 3A4 (Homo sapiens) (UniProt P08684); assay: qHTS Assay for Inhibitors and Substrates of Cytochrome P450 3A4 (AID 884); further: nearly all actives have a fitted effect of over 50% in size; further: potency means the concentration at half of the fitted maximal effect
# How it was run: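 Luminescent readout of luciferin produced by CYP3A4 (20 nM) dealkylation of Luciferin-PPXE, 25 uM (its KM). NADPH-driven reaction ran 60 min at RT after 10 min compound preincubation; data scaled to 57 uM ketoconazole as 100% inhibition.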
# [17] = target: Cytochrome P450 2D6 (Homo sapiens) (UniProt P10635); assay: qHTS Assay for Inhibitors and Substrates of Cytochrome P450 2D6 (AID 891); further: nearly all actives have a fitted effect of over 60% in size; further: potency means the concentration at half of the fitted maximal effect
# Sequence of Cytochrome P450 2D6 (Homo sapiens) (P10635 whole entry, looked up): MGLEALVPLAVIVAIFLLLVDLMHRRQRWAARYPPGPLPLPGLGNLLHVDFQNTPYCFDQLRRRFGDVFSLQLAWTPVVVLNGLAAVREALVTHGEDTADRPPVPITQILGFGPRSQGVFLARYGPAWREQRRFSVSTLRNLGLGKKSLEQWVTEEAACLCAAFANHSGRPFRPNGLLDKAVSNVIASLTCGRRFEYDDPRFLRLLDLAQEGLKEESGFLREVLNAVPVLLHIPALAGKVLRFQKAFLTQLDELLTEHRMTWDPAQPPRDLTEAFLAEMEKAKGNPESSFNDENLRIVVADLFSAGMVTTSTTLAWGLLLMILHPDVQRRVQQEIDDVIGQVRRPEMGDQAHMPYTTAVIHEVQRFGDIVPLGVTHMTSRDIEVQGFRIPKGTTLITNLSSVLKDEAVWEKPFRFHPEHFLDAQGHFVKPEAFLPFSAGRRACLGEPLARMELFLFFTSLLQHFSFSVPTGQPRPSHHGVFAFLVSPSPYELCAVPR
# How it was run: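 Luminescent read-out of luciferin formed by 5 nM human CYP2D6 demethylating 30 uM Luciferin-ME EGE (Km level) over 60 min at room temperature after NADPH regeneration addition. Data normalized to full inhibition by 1.43 uM quinidine.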
# [18] = target: Cytochrome P450 1A2 (Homo sapiens) (UniProt P05177); assay: p450-cyp1a2 (AID 410; calls by dose curve; further: potency means the concentration at half of the fitted maximal effect)
# Sequence of Cytochrome P450 1A2 (Homo sapiens) (P05177 whole entry, looked up): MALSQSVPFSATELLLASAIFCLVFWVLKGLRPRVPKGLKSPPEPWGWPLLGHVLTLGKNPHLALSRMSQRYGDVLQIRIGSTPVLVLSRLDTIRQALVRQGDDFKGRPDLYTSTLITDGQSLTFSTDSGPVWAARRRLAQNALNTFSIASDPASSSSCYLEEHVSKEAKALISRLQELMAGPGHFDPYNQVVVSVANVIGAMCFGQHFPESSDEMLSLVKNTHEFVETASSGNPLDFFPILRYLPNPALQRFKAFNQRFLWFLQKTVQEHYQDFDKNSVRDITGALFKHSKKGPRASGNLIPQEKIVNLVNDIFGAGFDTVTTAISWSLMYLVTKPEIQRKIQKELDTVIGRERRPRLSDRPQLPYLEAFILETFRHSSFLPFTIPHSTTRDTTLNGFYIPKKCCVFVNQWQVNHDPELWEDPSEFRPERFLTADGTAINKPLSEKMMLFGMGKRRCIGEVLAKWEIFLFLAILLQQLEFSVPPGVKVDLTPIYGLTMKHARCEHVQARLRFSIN
# How it was run: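 20nM CYP1A2, 100uM Luciferin-ME (=Km), 100mM KPO4; cpd 10 min RT; +NADPH regen, 60 min RT; stop/detect 20 min; luminescence. Normalized to furafylline 57 uM = full inhibition.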
structure (smiles),measurement,setting,value
CC(C)(C)CC(C)(C)c1ccc(OCOCCOCCO)c(Cc2cc(C(C)(C)CC(C)(C)C)cc(Cc3cc(C(C)(C)CC(C)(C)C)ccc3OCOCCOCCO)c2OCOCCOCCO)c1,outcome,[1],inactive
same,Potency,[2],> 20.6 µM
same,Potency,[3],inactive
NC[C@@H]1O[C@H](O[C@H]2[C@H](O)[C@H](O[C@@H]3O[C@H](CO)[C@@H](O)[C@H](N)[C@@H]3O)[C@@H](N)C[C@H]2N)[C@@H](O)[C@H](O)[C@@H]1O,outcome,[1],inactive
same,outcome,[4],inactive
same,Potency,[5],inactive
same,Potency,[6],inactive
same,Potency,[7],inactive
same,Potency,[8],inactive
same,Potency,[9],inactive
same,Potency,[10],inactive
same,Potency,[11],inactive
same,Potency,[12],inactive
same,Potency,[13],inactive
C[C@@H](CNC1CCCCC1)OC(=O)c1ccccc1,outcome,[1],inactive
same,Potency,[2],> 20.6 µM
same,outcome,[4],inactive
same,Potency,[14],inactive
same,Potency,[5],0.891 µM (active)
same,Potency,[10],inactive
same,Potency,[11],1.78 µM (active)
same,Potency,[12],3.55 µM (active)
same,Potency,[13],2.28 µM (active)
C[C@@H](C(=O)O)c1ccc(N2Cc3ccccc3C2=O)cc1,outcome,[1],inactive
same,Potency,[2],> 20.6 µM
same,Potency,[15],inactive
same,Potency,[16],inactive
CC1(C)[C@@H](OC(=O)CCC(=O)O)CC[C@@]2(C)[C@H]1CC[C@@]1(C)[C@H]2C(=O)C=C2[C@H]3C[C@](C)(C(=O)O)CC[C@]3(C)CC[C@@]21C,outcome,[1],inactive
same,Potency,[14],inactive
same,Potency,[5],inactive
same,Potency,[6],inactive
same,Potency,[7],inactive
same,Potency,[8],inactive
same,Potency,[9],inactive
same,Potency,[10],inactive
same,Potency,[11],inactive
same,Potency,[12],inactive
same,Potency,[13],inactive
O=C(O)COCCN1CCN([C@@H](c2ccccc2)c2ccc(Cl)cc2)CC1,outcome,[1],inactive
same,Potency,[14],inactive
same,Potency,[6],inactive
same,Potency,[7],inactive
same,Potency,[8],inactive
same,Potency,[9],inactive
same,Potency,[10],inactive
same,Potency,[12],inactive
same,Potency,[13],4.55 µM (active)
C[C@H](NCCC(c1ccccc1)c1ccccc1)c1ccccc1,outcome,[1],inactive
same,Potency,[2],> 20.6 µM
same,Potency,[3],inactive
same,Potency,[17],0.158 µM (active)
CC[N+]1(C)[C@@H]2CC[C@H]1CC(OC(=O)[C@H]1CC[C@@](C(=O)OC3C[C@H]4CC[C@@H](C3)[N+]4(C)CC)(c3ccccc3)c3ccccc31)C2 (stereo not given in full),outcome,[1],inactive
CCOC(=O)O[C@]1(C(=O)COC(=O)CC)CC[C@@H]2[C@@H]3CCC4=CC(=O)C=C[C@@]4(C)[C@H]3[C@H](O)C[C@]21C,outcome,[1],inactive
same,Potency,[2],0.00356 µM (active)
same,Potency,[3],inactive
same,Potency,[14],inactive
same,Potency,[5],inactive
same,Potency,[6],inactive
same,Potency,[7],inactive
same,Potency,[8],inactive
same,Potency,[9],inactive
same,Potency,[10],inactive
same,Potency,[11],inactive
same,Potency,[12],inactive
O=C(O)CCCC[C@H]1SC[C@H]2NC(=O)N[C@@H]21,outcome,[1],inactive
same,Potency,[2],> 20.6 µM
O=C(c1cc(C(F)(F)F)cc(C(F)(F)F)c1)N1CCC[C@@]2(CCN(c3ccccn3)C2)C1,outcome,[1],inactive
same,Potency,[16],3.98 µM (active)
same,Potency,[3],inactive
N[C@H](Cc1cc(I)c(Oc2cc(I)c(O)c(I)c2)c(I)c1)C(=O)O,outcome,[1],inactive
same,Potency,[2],> 20.6 µM
COc1cc(N[C@@H](C)CCCN)c2ncccc2c1,Potency,[3],inactive
same,outcome,[4],inactive
same,Potency,[5],0.316 µM (active)
same,Potency,[6],3.16 µM (active)
same,Potency,[7],3.61 µM (active)
same,Potency,[8],3.61 µM (active)
same,Potency,[9],1.41 µM (active)
same,Potency,[11],0.708 µM (active)
same,Potency,[12],1.41 µM (active)
same,Potency,[13],2.03 µM (active)
CCC(=O)[C@@]1(C)[C@H](C)C[C@@H]2[C@@H]3CCC4=CC(=O)C=C[C@@]4(C)[C@H]3[C@H](O)C[C@]21C,Potency,[18],inactive
same,Potency,[2],0.000592 µM (active)
same,outcome,[4],inactive
same,Potency,[14],inactive
same,Potency,[5],2 µM (active)
same,Potency,[6],inactive
same,Potency,[7],inactive
same,Potency,[8],inactive
same,Potency,[10],inactive
same,Potency,[11],3.55 µM (active)
same,Potency,[12],inactive
same,Potency,[13],5.1 µM (active)
COc1ccc2c(c1)N(C[C@@H](C)CN(C)C)c1ccccc1S2,Potency,[2],> 20.6 µM
same,Potency,[17],0.0631 µM (active)
same,Potency,[5],3.55 µM (active)
same,Potency,[6],inactive
same,Potency,[7],inactive
same,Potency,[8],inactive
same,Potency,[9],inactive
same,Potency,[12],inactive
C=Cc1c(C)c2cc3nc(cc4[nH]c(cc5nc(cc1[nH]2)C(C)=C5CCC(=O)O)c(CCC(=O)OC)c4C)[C@@]1(C)C3=CC=C(C(=O)OC)[C@H]1C(=O)OC (tested in a mixture with another compound),Potency,[2],> 20.6 µM
same,Potency,[15],1.26 µM (active)
same,Potency,[3],inactive
same,outcome,[4],inactive
same,Potency,[5],0.355 µM (active)
same,Potency,[6],7.94 µM (active)
same,Potency,[9],2.51 µM (active)
same,Potency,[10],inactive
same,Potency,[11],0.501 µM (active)
same,Potency,[12],3.55 µM (active)
same,Potency,[13],1.69 µM (active)
C[C@@H](Cc1cccc(C(F)(F)F)c1)NCCOC(=O)c1ccccc1,Potency,[18],0.794 µM (active)
same,Potency,[2],> 20.6 µM
same,Potency,[15],inactive
same,Potency,[17],0.0158 µM (active)
CCN(CC)CCOC(=O)[C@@H](c1ccccc1)C1CCCCC1,Potency,[17],0.631 µM (active)
CN1[C@H](CC(=O)c2ccccc2)CCC[C@H]1C[C@@H](O)c1ccccc1,Potency,[18],31.6 µM (active)
same,Potency,[15],inactive
same,Potency,[16],inactive
CC/C=C\C[C@H]1C(=O)CC[C@@H]1CC(=O)O,Potency,[2],> 46 µM
same,Potency,[15],inactive
same,Potency,[16],inactive
same,Potency,[17],inactive
Cc1onc(-c2c(F)cccc2Cl)c1C(=O)N[C@H]1C(=O)N2[C@H]1SC(C)(C)[C@H]2C(=O)O,Potency,[18],inactive
same,Potency,[2],> 20.6 µM
O[C@@](CCN1CCCCC1)(c1ccccc1)[C@@H]1C[C@H]2C=C[C@@H]1C2,Potency,[18],inactive
same,Potency,[2],> 20.6 µM
same,Potency,[17],2 µM (active)
COC(=O)C1=C(C)NC(C)=C(C(=O)OCCN(C)Cc2ccccc2)[C@H]1c1cccc([N+](=O)[O-])c1,Potency,[2],> 20.6 µM
Nc1ncnc2c1ncn2[C@@H]1O[C@H](COP(=O)(O)O)[C@@H](O)[C@@H]1O,Potency,[18],inactive
same,Potency,[2],> 20.6 µM
same,Potency,[15],inactive
same,Potency,[16],inactive
same,Potency,[17],inactive
